Z-score data for 36 compounds are collected here from PubChem BioAssay.

Unmarked numbers belong to inactive results. Calls of active or inactive are those of the source.

This experiment can be described thus: MM1S myeloma cell viability, profiling panel, resazurin fluorescence, basal, 24 h, PK04 Diversity Set (AID 1174).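 Also: MM1S multiple myeloma cell line; test concentration not given here.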 To be noted: higher = more signal, called active from +8 up or from −8 down.
Turning to `O=C(O)[C@@H]1[C@@H]2C(=O)N(c3ccccc3)C(=O)[C@@H]2C[C@@H]1Sc1ccccc1`, the z-score was -0.832.

In the case of `CCOC(=O)C1=CC[C@@H](c2ccccc2F)N(S(=O)(=O)c2ccc(C)cc2)[C@H]1c1ccccc1`, the z-score is -0.0773.

Consider `C=CCN1Cc2ccccc2[C@@H]2OC(c3ccc(OCCCO)cc3)=N[C@]2(CC=C)C1=O`, for which the z-score was 0.0504.

As to `O=C(NCCN1CCOCC1)[C@@H]1c2ccccc2C(=O)N(C2Cc3ccccc3C2)[C@H]1c1ccc(CO)cc1`, the z-score is 0.886.

`C=CCC(OC(C)=O)[C@@H]1[C@@H](N(Cc2cccc3ccccc23)C(=O)Cc2ccc(OC)cc2)c2cc(OCCCO)ccc2N1C(=O)c1ccc(-c2ccccc2)cc1` (stereo partly specified): the z-score was 0.551.

Regarding `CC(C)[Si](C#CCCCC#N)(O[C@H](c1ccccc1)c1cn(Cc2ccccc2)nn1)C(C)C`, the z-score was 0.118.

`NCCCCCCNC(=O)[C@@H]1C[C@@H]2C(=O)N[C@@H](CCCCN)C(=O)N2[C@@H]1c1ccc(O)cc1`: the z-score is 0.681.

For `CCN(CC)c1ccc(N2CC=CC34O[C@@H]5/C=C\CCCOC(=O)C5[C@H]3C(=O)N(C(C)CO)[C@@H]4C2=O)cc1` (stereo partly specified), the z-score is 0.516.

Consider `CC(C)N1C(=O)C[C@@](C(=O)O)(c2ccc([N+](=O)[O-])cc2)[C@H]1c1ccc(CO)cc1`, for which the z-score is 0.305.

With `CN(C)C(=O)[C@@]1(Cc2ccccc2)N=C(c2ccc(OCCCO)cc2)O[C@H]1c1ccccc1`, the z-score was 0.857.

In the case of `Cc1ccc(S[C@]2(C(=O)NC(C)C)CC(=O)N(Cc3cc(C(F)(F)F)cc(C(F)(F)F)c3)[C@@H]2c2ccc(CO)cc2)cc1`, the z-score is 0.528.

For `COCC(=C=CC[C@H](O)c1ccc(CO)o1)CCO`, the z-score is -0.0463.

Consider `CCCCCN1CC=CC23O[C@@H]4/C=C\CCCOC(=O)C4[C@H]2C(=O)N(C(C)CO)[C@@H]3C1=O` (stereo partly specified), for which the z-score is 0.295.

Take `COc1ccc([Si](C)(C)[C@@H]2[C@@H](CCO)O[C@]3(C(=O)N(Cc4cccc(NC(=O)[C@H](C)O)c4)c4ccccc43)[C@H]2C)cc1`: the z-score is -9.06 (active).

Turning to `Cc1ccc(S[C@]2(C(=O)NCc3ccccc3)CC(=O)N(C3CCCCC3)[C@@H]2c2ccc(CO)cc2I)cc1`, the z-score was -1.82.

On to `CC(C)c1ccc(NN2C(C(O)c3ccc(F)cc3)C=CC3C(=O)N(c4ccccc4)C(=O)C32)cc1` (stereo unspecified), for which the z-score is -1.25.

As for `COC(=O)[C@@]1(Cc2ccccc2)[C@H]2c3cc(C(=O)N4CCCC4)n(CCc4ccccn4)c3C[C@H]2CN1C(=O)c1ccccc1`, the z-score is -0.454.

As for `CCCN1C(=O)[C@]2(Cc3ccccc31)N=C(c1ccc(OCCCO)cc1)O[C@@H]2c1ccccc1`, the z-score was -1.31.

Regarding `O=C1[C@H]2C=C(I)[C@H](C[C@@H]2OCCOCCO)[C@@]12CO2`, the z-score was -0.448.

Consider `CCCCCCc1nc(Cc2cc(OC)c(OC)c(OC)c2)cc2c1[Si](C(C)C)(C(C)C)OC2`, for which the z-score was 0.0456.

On to `COC(=O)C(CC#Cc1ccc2c(c1)[C@]1(C(=O)N2)[C@H](c2ccc(O)cc2)N2[C@H](c3ccccc3)[C@H](c3ccccc3)OC(=O)[C@H]2[C@@H]1C(=O)NC[C@H](O)c1ccccc1)C(=O)OC`, for which the z-score is -0.275.

For the compound `COCCOC(=O)N1C(=O)[C@@]2(c3cc(C#CC4=CCCCC4)ccc31)[C@H](c1ccccc1OCCO)N1[C@H](c3ccccc3)[C@H](c3ccccc3)OC(=O)[C@H]1[C@@H]2C(=O)N1CCN(c2ncccn2)CC1`, the z-score was 0.411.

With `O[C@@H](Cc1ccccc1)[C@@H](/C=C/C1CC1)N(CC#Cc1ccccc1)Cc1ccccc1Br`, the z-score is 1.14.

With `COc1cc2c(cc1O)C=[N+](Cc1sc3ccccc3c1Cl)CC2`, the z-score was -1.01.

Regarding `COc1ccc(C#Cc2ccc3c(c2)[C@]2(C(=O)N3)[C@H](C(=O)O)[C@H]3C(=O)O[C@H](c4ccccc4)[C@H](c4ccccc4)N3[C@@H]2c2ccc(O)cc2)cc1`, the z-score is 0.239.

In the case of `Cn1cccc1C(O)C1C=CC2C(=O)N(c3ccccc3)C(=O)C2N1Nc1ccccc1` (stereo unspecified), the z-score is -0.251.

As to `Cc1ccc(F)cc1S(=O)(=O)N[C@@H]1CCN(Cc2ccc(Br)cc2)C1`, the z-score was 0.611.

In the case of `CC1CC/C=C\[C@H]2OC34C=CCN(Cc5ccccc5)C(=O)[C@H]3N(C(CO)C(C)C)C(=O)[C@@H]4C2C(=O)O1` (stereo partly specified), the z-score was 0.325.

On to `CCOC(=O)C1=C[C@@H](C(C)C)N(S(=O)(=O)c2ccc(C)cc2)[C@H]1c1ccc(C(F)(F)F)cc1`, for which the z-score is -0.267.

On to `COCCCNC(=O)[C@@]1(Sc2ccc(C)cc2)CC(=O)N(C2Cc3ccccc3C2)[C@@H]1c1ccc(CO)cc1`, for which the z-score was 0.307.

On to `C[N+](C)(C)CCCC[C@@H]1NC(=O)[C@@H]2C[C@H](C(=O)NCCCCCCN)[C@H](c3cccc(OCCO)c3)N2C1=O`, for which the z-score is -0.0181.

Regarding `C=CCC(OC(C)=O)[C@@H]1[C@@H](N(Cc2ccc(-c3ccccc3)cc2)C(=O)c2ccc(-c3ccccc3)cc2)c2cc(OCCCO)ccc2N1C(=O)c1ccc2ccccc2c1` (stereo partly specified), the z-score was 0.149.

Regarding `CC1CC/C=C\[C@H]2OC34C=CCN(C(C)C)C(=O)[C@H]3N(CCO)C(=O)[C@@H]4C2C(=O)O1` (stereo partly specified), the z-score was 0.802.

As to `CCCNC(=O)[C@@H]1c2ccccc2C(=O)N(Cc2ccc(OC(F)(F)F)cc2)[C@H]1c1ccc(CO)cc1`, the z-score was 0.186.

As to `CC(C)NC(=O)[C@@]1(C)c2ccccc2C(=O)N(Cc2ccc(OC(F)(F)F)cc2)[C@H]1c1ccc(CO)cc1`, the z-score was 0.796.

For `COc1ccc(CCNC(=O)[C@@]2(Cc3ccccc3I)c3ccccc3C(=O)N(C3CCCCC3)[C@H]2c2ccc(CO)cc2)cc1`, the z-score is -0.0298.
